Records with an inconclusive call do not appear. Values without a mark were called inactive. The source made the active and inactive calls. The call rests on the fitted dose curve; in most records, active means well fitted cell-killing curve with a large enough effect in the repeat runs; inconclusive means weak or mixed curves, or effect the other way; inactive means flat fitted curve, though single readings scatter.
Assay: qHTS assay to identify small molecule antagonists of the androgen receptor (AR) signaling pathway using the MDA cell line in the presence of 0.5 nM R1881 - cell viability counter screen (AID 1259242); further: nearly all actives have a fitted effect of over 45% in size
Details: MDA-kb2 viability, CellTiter-Fluor protease fluorescence, 16 h; series mostly up to 92.4 µM
Source text: U.S. Tox21 Program National Center for Advancing Translational Sciences [NCATS] NIH Chemical Genomics Center [NCGC] U.S. Environmental Protection Agency [EPA] National Institutes of Environmental Health Sciences [NIEHS] National Toxicology Program [NTP] U.S. Food and Drug Administration [FDA] Tox21 Assay Overview: Androgen receptor (AR) is an important member of the nuclear receptor family. Its signaling plays a critical role in AR-dependent prostate cancer and other androgen related diseases. Considerable attention has been given in the past decades to develop methods to study and screen for the environmental chemicals that have the potential to interfere with metabolic homeostasis, reproduction, developmental and behavioral functions. Therefore AR binding assay for screening androgen antagonists can be used to identify potential endocrine disruptors. MDA-kb2 cells (from ATCC, deposited by Wilson et al.) were used to screen for AR inhibitors against Tox21 compound libraries. These cells are human breast carcinoma cells that were stably transfected with a luciferase reporter gene under control of the MMTV promoter that contains response elements for both androgen receptor (AR) and glucocorticoid receptor (GR). The current screening for identification of AR inhibitors against Tox21 libraries used lower concentration of (0.5 nM) R1881 as a stimulator. The cytotoxicity of the Tox21 compound libraries against MDA-kb2 cell line was tested by measuring live-cell protease activity using CellTiter-Fluor assay in the same wells.
Tox21 Assay Protocol Summary: MDA-kb2 cells (cells cultured without CO2) were dispensed at 3,000 cells/well in 4 uL of culture medium into white wall/solid-bottom 1536-well plates (Corning Life Sciences, Corning, NY) using a Multidrop Combi (ThermoFisher Scientific, Waltham, MA) dispenser. After the assay plates were incubated at a 37C and 0% CO2 for 5 hr, 23 nL of compounds dissolved in DMSO, positive controls or DMSO only was transferred to the assay plate by a Pintool station (Kalypsys, San Diego, CA). The transfer of compounds was followed by the addition of 1 uL of 0.5 nM (final concentration) agonist (R1881)/culture medium using a Flying Reagent Dispenser (FRD, Aurora Discovery, San Diego, CA). The plates were incubated at 37C and 0% CO2 for 16 hr. For cytotoxicity assay, 1 uL of CellTiter-Fluor reagent (Promega Corporation, Madison, WI) was added to each well using the FRD and after 30 min incubation at 37C and 0% CO2, The fluorescence intensity was measured using ViewLux plate reader (PerkinElmer, Shelton, CT).
On the % scale 0 is the no-effect control and ±100 the full control effect.

Compound	outcome	viability change, negative = cytotoxic
CC1(C)S[C@@H]2[C@H](NC(=O)Cc3ccccc3)C(=O)N2[C@H]1C(=O)O (tested in a mixture with another compound)	inactive	
CC(=O)/C=C/C=C1/C2CCC(C2)C1(C)C (stereo not given)	inactive	
CCOCCOCCOC(C)=O	inactive	
CC(C)(C)C(=O)NCCCC(=O)O	inactive	
CC(C)C(C)C	inactive	
c1cc2ccc3ccc4ccc5cccc6c(c1)c2c3c4c56		1.62% [at 3.26 µM]
O=C(O)COc1ccc2ccccc2c1	inactive	
O=CN1CCCCC1	inactive	
C=CC(=O)OCC[N+](C)(C)C	inactive	
CCCCC(CC)COC(=O)CC#N (stereo not given)	inactive	
COC(C)(C)CC(C)=O	inactive	
CCOC(=O)c1ccc(N(C)C)cc1	inactive	
CC/C=C/CCCCCCCCCCOC(C)=O	inactive	
C[n+]1ccccc1/C=N/O	inactive	
CN(C)CCc1c[nH]c2ccc(C[C@H]3COC(=O)N3)cc12	inactive	
COC(=O)c1cc(Cl)c(NC(C)=O)cc1OC	inactive	
CC(=O)SC[C@@H](C)C(=O)N1CCC[C@H]1C(=O)N[C@@H](Cc1ccccc1)C(=O)O	inactive	
C=CCON/C(CCC)=C1\C(=O)CC(C)(C)C(C(=O)OC)=C1O	inactive	
O=S(=O)(O)CC(O)CCl (stereo not given)	inactive	
O=Cc1ccccc1S(=O)(=O)O	inactive	

Compound	outcome	viability change, negative = cytotoxic
CC(C)(C)c1ccc(N)cc1	inactive	
CC/C=C\CCOC(=O)c1ccccc1	inactive	
COC(=O)/C=C(\C)CCC=C(C)C	inactive	
CC1=C(O)C(=O)CO1	inactive	
CC12CCCC=C1C(=O)OC2=O (stereo not given)	inactive	
O=C(OOC(=O)c1ccccc1)c1ccccc1	inactive	
CC(CN1CC(=O)NC(=O)C1)N1CC(=O)NC(=O)C1 (stereo not given)	inactive	
CCCCN(CCCC)CCCCCCN(CCCC)CCCC	inactive	
CCC(C)SSC(C)CC (stereo not given)	inactive	
Cc1ccc(Br)cc1	inactive	
CC(C)(C)OC=O	inactive	
CC(=O)Nc1ccc(S(=O)(=O)Nc2cc(C)on2)cc1	inactive	
COC(=O)c1ccccc1Cl	inactive	
COc1cc(S(N)(=O)=O)cc(C(=O)O)c1OC	inactive	
O=C(c1ccccc1)c1cccc(O)c1	inactive	
CC/C=C\CCCCCCCCCCOC(C)=O	inactive	
CCN1CCN(C(=O)N[C@@H](C(=O)N[C@@H]2C(=O)N3C(C(=O)O)=C(CSc4nnnn4C)CS[C@H]23)c2ccc(O)cc2)C(=O)C1=O	inactive	
COC(=O)C(c1ccccc1Cl)N1CCc2sccc2C1 (stereo not given)	inactive	
C=CCN(CC=C)CC=C	inactive	
CCCC(=O)CC	inactive	
